Test results taken from PubChem BioAssay (EPA / NIEHS).
Activity calls are given as the source filed them. How the source made its calls: active means hit-call score of the fitted dose curve at least 0.9, where 1 is the maximum; inactive means score below 0.9.

read-out: CFLAR gene, CFLAR (gene 8837); experiment: LTEA_HepaRG_CFLAR: Life Technologies and Expression Analysis (LTEA) Assay for CFLAR gene using HepaRG (AID 2283455); conditions: mRNA level, 48 h; actives raise or lower the signal
Experimental: LTEA_HepaRG is a cell based, multiplexed-readout assay that uses HepaRG, a human liver cell line, with measurements taken at 48 hours after chemical dosing on a 96-well plate.LTEA_HepaRG_CFLAR is one of 102 assay component(s) measured in the LTEA HepaRG cell culture assay. It is a marker of Cell proliferation, survival, death.Data from the assay component LTEA_HepaRG_CFLAR was analyzed into 1 endpoint. This assay endpoint, LTEA_HepaRG_CFLAR, was analyzed with bidirectional fitting relative to DMSO as the negative control and baseline of activity. Using a type of inducible reporter, measures of mRNA induction for gain or loss-of-signal activity can be used to understand regulation of transcription factor activity. To generalize the intended target to other relatable targets, this assay endpoint is annotated to the cell cycle intended target family, where the subfamily is Cell proliferation, survival, death.
A total of 1060 chemcials from the ToxCast library were tested in eight-point concentration-response experiments. Cell culture and cytotoxicity assays were conducted at Thermo Fisher Scientific's Custom Services facility (Madison, WI). A single lot of human HepaRG cells (Thermo Fisher Scientific, Frederick, MD) was used for the cell culture experiments. 96-well format collagen type I coated plates of human HepaRG cells were prepared using established methods. Briefly, cryopreserved HepaRG cells were thawed, plated at a density of approximately 100,000 cells/well in HepaRG Thaw, Plate, and General Purpose media (HPRG770, Thermo Fisher Scientific), and incubated for 48 hours. 0.5% DMSO was selected as vehicle control to balance the requisite need of DMSO in HepaRG cultures to maintain differentiation (for example, baseline metabolism, proportions of hepatocytes vs. cholangiocytes), while enabling further hepatic receptor pathway activation (for example, PXR and CAR) in response to chemical exposure. 48 hours after plating, the culture medium was replaced with HepaRG Serum-Free Incudtion Media. Cells were exposed to each test chemical in duplicate and maintained in CO2 incubators for another 48 hours. Chemical plates were thawed to room temperature and 200x concentrations of treatment groups were prepared. 8-point conentration-reponse curves were made with the highest exposure at 100 uM, followed by half-log dilutions, all in 0.5% DMSO. Each test plate contained variouse controls, induction positive controls (1mM phenobarbital), cytotoxicity positive controls ([…] aflatoxin B1), vehicle controls (0.5% DMSO), and total lysis controls (0.5% DMSO). Cell morphology images were taken using an Essen IncuCyte FLR automated microscope, with six 96-well plates imaged in about 24 minutes. Images were captured and exported and JPEG files. Spent culture media was transfered to black-well plates for the LDH assay, and remaining media was sorted at -80 C for later use. Cells were treated with RLT buffer and frozen until shipped for gene expression analysis. Total RNA was isolated from the cell suspension in 75 uL of Buffer RLT (Qiagen, Germantown, MD 20874) by Quintiles/Expression Analysis (Durham, NC) using a custom isolation procedure. Total RNA from each plate well was transferred to a preamplification plate. Fluidigm's 96.96 Dynamic ArrayTM (Fluidigm, Amsterdam, the Netherlands) technology was used for gene expression analyses by quantitative reverse transcription polymerase chain reaction (qRT-PCR, performed by Quintiles/Expression Analysis, Durham, NC)89. Standard TaqManTM Assays (Applied Biosystems/ThermoFisher Scientific, Foster City, CA) were used to assess the expression of 93 genes selected based on their selectivity and sensitivity to important hepatic receptors known to be modulated by environmental chemicals; importance in human hepatocyte functionality; and hepatotoxicity. […]

Q: With `NS(=O)(=O)c1cc2c(cc1Cl)NCNS2(=O)=O` as the compound, how does the outcome read?
A: inactive

Q: With `CCCCc1ccc2c(n1)[C@@H](c1ccc(OC)cc1C[C@H](C)C(=O)O)[C@H](C(=O)O)[C@H]2c1ccc2c(c1)OCO2` as the compound, how does the outcome read?
A: inactive

Q: `O=C(OCCCCCOC(=O)c1ccccc1)c1ccccc1` was tested. Which AC50 did it give?
A: 0.228 µM (active)

Q: With `Nc1ccc2c(c1)C(=O)c1ccccc1C2=O` as the compound, how does the AC50 read?
A: 3.31 µM (active)

Q: Which outcome does the source give for `O=[N+]([O-])C(CO)(CO)CO` here?
A: inactive

Q: For `Nc1nc(N)c2nc(CNc3ccc(C(=O)N[C@@H](CCC(=O)O)C(=O)O)cc3)cnc2n1`, which outcome is on record?
A: inactive

Q: Which outcome does the source give for `CN[C@H]1CC[C@@H](c2ccc(Cl)c(Cl)c2)c2ccc(S(N)(=O)=O)cc21` here?
A: inactive

Q: For `CCCCCCCCCCCCCCCCCC(=O)O`, which outcome is on record?
A: inactive

Q: `CCNc1cccc(C)c1` was tested. Which outcome did it give?
A: inactive

Q: For `Cc1cc(=O)[nH]c(=S)[nH]1`, which outcome is on record?
A: inactive

Q: `CCCCCCCCCCCC(=O)OC` was tested. Which outcome did it give?
A: inactive

Q: With `CCCCCCCCCCC` as the compound, how does the outcome read?
A: inactive

Q: With `Cc1nc(-c2ccc3c(c2)CCN(CCC2CCC(NC(=O)/C=C/c4ccc(F)cc4)CC2)CC3)no1` (stereo not given) as the compound, how does the outcome read?
A: inactive

Q: Which outcome does the source give for `CCc1c(C(=O)NN2CCCCC2)nn(-c2ccc(Cl)cc2Cl)c1-c1ccc(Br)cc1` here?
A: inactive

Q: With `NC(=O)Cn1c(=O)cc(CCN2CCN(c3nccc4sccc34)CC2)c2ccc(F)cc21` as the compound, how does the outcome read?
A: inactive

Q: With `CC(C)c1ccc(C(=O)N=C(N)N)cc1S(C)(=O)=O` as the compound, how does the AC50 read?
A: 0.361 µM (active)

Q: With `CCOc1ccc2c(c1)C(C)=CC(C)(C)N2` as the compound, how does the outcome read?
A: inactive

Q: `O=c1[nH]cc(F)c(=O)[nH]1` was tested. Which outcome did it give?
A: inactive

Q: Which outcome does the source give for `CCOC(=O)CCC(=O)OCC` here?
A: inactive

Q: `Cc1cccc(C)c1O` was tested. Which outcome did it give?
A: inactive

Q: With `COCCOC[C@H](CC1(C(=O)NC2CCC(C(=O)O)CC2)CCCC1)C(=O)Oc1ccc2c(c1)CCC2` (stereo not given in full) as the compound, how does the outcome read?
A: inactive

Q: How did the outcome turn out when `Cc1c(C(=O)O)c(O)cc2c1C(=O)c1c(O)c([C@@H]3O[C@H](CO)[C@@H](O)[C@H](O)[C@H]3O)c(O)c(O)c1C2=O` was run?
A: inactive

Q: With `CCCCCCOCCO` as the compound, how does the outcome read?
A: inactive

Q: Which outcome does the source give for `CCCCCC(=O)O` here?
A: inactive

Q: `CCCCCCCCCCCCCCCC` was tested. Which outcome did it give?
A: inactive

Q: For `CCCCCCC(=O)OCC`, which outcome is on record?
A: inactive

Q: `C=CCOC(=O)c1ccccc1C(=O)OCC=C` was tested. Which outcome did it give?
A: inactive

Q: `COc1cc(C=O)ccc1O` was tested. Which outcome did it give?
A: inactive

Q: How did the outcome turn out when `CC(=O)OCCOCCOCCOC(C)=O` was run?
A: inactive

Q: How did the outcome turn out when `COc1ccc(C)cc1N` was run?
A: inactive

Q: Which outcome does the source give for `Cc1ccc2ncccc2c1` here?
A: inactive

Q: With `c1cc(-c2ccncc2)ccn1` as the compound, how does the outcome read?
A: inactive

Q: Which outcome does the source give for `CC(CO)OC(C)CO` (stereo not given) (tested in a mixture with another compound) here?
A: inactive

Q: For `OC[C@@H](O)[C@@H](O)[C@H](O)[C@H](O)CO`, which outcome is on record?
A: inactive

Q: `CCCCN(CCCC)CCCC` was tested. Which outcome did it give?
A: inactive

Q: For `CC(=O)OC/C=C(\C)CCC=C(C)C`, which outcome is on record?
A: inactive

Q: `COc1cc(S(=O)(=O)O)c(C)cc1N=Nc1c(O)ccc2cc(S(=O)(=O)O)ccc12` was tested. Which outcome did it give?
A: inactive

Q: Which outcome does the source give for `CCCc1cc(=O)[nH]c(=S)[nH]1` here?
A: inactive

Q: For `Cc1ccc(C)c(C)c1`, which outcome is on record?
A: inactive

Q: With `Cc1ccccc1Cl` as the compound, how does the outcome read?
A: inactive
